As a reminder, the inhibition is the drop in the measured response relative to a control, in per cent.

Values without a mark were called inactive.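 Rule for the calls: active = inhibition at or above 50% relative to wild type and mutant plate controls; inactive = inhibition below 50%.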

This experiment is described as follows: loss of swimming-algae plug formation – whole organism, Chlamydomonas reinhardtii, WT vs cilia-less mutant, absorbance, 96-well, primary screen (AID 463189).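 Note: 0% = wild type cc124 cells in DMSO and 100% = ciliumless bld1 mutant cells.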 Particulars: Chlamydomonas reinhardtii gravitaxis, OD600 absorbance, 2 days; at 10 µM; active compounds read high.
Take `COC(=O)[C@@H](N)CCCN=C(N)N[N+](=O)[O-]`: the inhibition was -4.62%. For the compound `N[C@@H](Cn1cc(I)c(=O)[nH]c1=O)C(=O)O`, the inhibition is 9.47%. With `N#CC(C#N)=Cc1ccc(O)c(O)c1`, the inhibition is 1.54%. For `NNCc1cccc(O)c1` the value was -4.41%; for `C[N+]1(C)C2CCC1CC(OC(=O)c1c[nH]c3ccccc13)C2` (stereo unspecified), 8.92%.

On to `CCN(CC)C(=O)N[C@@H]1C[C@@H]2c3cccc4[nH]cc(c34)C[C@H]2N(C)C1`, for which the inhibition is 5.28%. For `CC(=O)OCC1=C(C(=O)[O-])N2C(=O)[C@@H](NC(=O)CCC[C@@H](N)C(=O)[O-])[C@H]2SC1.[Zn+2]` the value was 3.46%; for `CN1C[C@@H](CS(=O)(=O)N(C)C)C[C@@H]2c3cccc4c3c(cn4C)C[C@H]21`, 4.5%; for `c1ccc2cc(CC3=NCCN3)ccc2c1`, 1.93%. With `N[C@@H](CCl)C(=O)O`, the inhibition was 3.95%. For `Cc1ccc(S(=O)(=O)N[C@@H](CCCCN)C(=O)CCl)cc1` the value was 5.31%. As for `O=c1[nH]oc2c1CCNC2`, the inhibition was 1.51%. For `CCCn1c(C)c(C(=O)c2ccc3ccccc3c2)c2ccccc21` the value was 18.5%. For `CCCCCCCCCCCCCC(=O)O[C@@H]1[C@@H](C)[C@@]2(O)[C@@H](C=C(CO)C[C@@]3(O)C(=O)C(C)=C[C@@H]23)C2C(C)(C)[C@@]21OC(C)=O` (stereo partly specified) the value was -13.4%; for `C=CCN1CC[C@]23CCCCC2[C@H]1Cc1ccc(O)cc13` (stereo partly specified), 7.64%. For `CCCN(CCC)[C@@H]1CCc2ccc(O)cc2C1`, the inhibition is -3.45%.

The values above are taken from PubChem BioAssay.
